Laboratory results taken from PubChem BioAssay (NCATS).
Where “and” joins values, the source holds several entries; their conditions need not be identical. Equal values may be shown once. Records with an inconclusive call do not appear. Calls of active or inactive are those of the source. Unless noted, the call rests on the fitted dose curve; in most records, active means well fitted curve in the direction sought with a large enough effect; inconclusive means small, poorly fitted or top-dose-only effect, or another doubt; inactive means no such curve, though single readings can be large; an effect the other way counts as inactive or inconclusive.

What was measured:
[1] = Cellular Toxicity (caspase-3) HUV-EC-C (AID 656);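 further: 0% = DMSO basal and 100% = 100 µM tamoxifen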
Procedure, shortened: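 Luminescent caspase-3/7 activation (aminoluciferin substrate cleavage) in HUV-EC-C cells after 16 hr compound exposure, 37°C. Signal normalized to DMSO basal and 100 uM tamoxifen as 100%; AC50 from concentration-response fitted with the Hill equation.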

[2] = Cellular Toxicity (caspase-3) SHSY5Y (AID 657)
Procedure, shortened: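 Luminescent caspase-3/7 readout (aminoluciferin release) in SH-SY5Y cells after 16 h compound exposure in complete medium. Activity scaled between DMSO basal and 10 uM staurosporine as 100%; concentration-response fitted to Hill equation for AC50.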

[3] = Cellular Toxicity (caspase-3) SK-N-SH (AID 661);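 further: 0% = DMSO basal and 100% = 10 µM staurosporine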
Procedure, shortened: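 Caspase 3/7 activation is measured as a luminescence increase from aminoluciferin released by substrate cleavage in SK-N-SH cells after 16 hr compound treatment; values are AC50 from concentration-response curves.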

[4] = Cellular Toxicity (caspase-3) H-4-II-E (AID 663); conditions: Potency: caspase-3 activation;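 further: cells exposed to compound for 16 hr before readout; 0% = DMSO basal and 100% = 100 µM tamoxifen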
Procedure, shortened: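 Luminescence from caspase-cleaved aminoluciferin substrate, read 20 min after reagent addition, reports caspase 3/7 activation in rat H-4-II-E cells after 16 hr compound exposure. Normalized to DMSO (basal) and 100 uM tamoxifen (100%); AC50 from Hill fits.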

[5] = Cell Viability - LYMP1-002 - Assay at 16 hr (AID 948);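 further: 0% = DMSO alone and full effect = 92 µM tetraoctylammonium bromide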
Procedure, shortened: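 LYMP1-002 human lymphoblastoid cells, 2500/well; 5 hr 37 C; cpd 16 hr 37 C; CellTiter-Glo 30 min RT; luminescence (ATP). Concentration-response, Hill-fit AC50. Pos ctrl tetraoctylammonium bromide.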

[6] = Cell Viability - LYMP1-003 - Assay at 24 hr (AID 963);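 further: plate controls were DMSO only for no effect and tetraoctylammonium bromide positive control for full effect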
Procedure, shortened: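 Acute toxicity in LYMP1-003 lymphoblastoid cells: 24 hr compound treatment at 37 C, ATP measured with CellTiter-Glo after 30 min at room temperature. AC50 derived by fitting the Hill equation to qHTS titrations.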

[7] = Cell Viability - LYMP1-003 - Assay at 40 hr (AID 964); further: series mostly up to about 92 µM; on the % scale 0 is the no-effect control and ±100 the full control effect; nearly all actives have a fitted effect of over 60% in size
Procedure, shortened: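 This qHTS cytotoxicity screen treats human lymphoblastoid cells (LYMP1-003) with compounds for 40 hr and quantifies cellular ATP via luciferase luminescence.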

[8] = Cell Viability - LYMP2-003 (AID 965);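 further: cells exposed to compounds for 24 h before reading; 0% = DMSO only and full effect = 92 µM tetraoctylammonium bromide; nearly all actives have a fitted effect of over 50% in size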
Procedure, shortened: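 CellTiter-Glo luminescence (cellular ATP) after 24 h compound exposure at 37 C in complete medium; 2500 cells/well, 5 h settling beforehand. Concentration-response fitted to standard Hill equation for AC50. Tetraoctylammonium bromide served as positive control.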

[9] = Cell Viability - LYMP2-009 (AID 968);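 further: series mostly up to about 92 µM; 0% = DMSO alone and the full-kill end = tetraoctylammonium bromide at 92 µM; nearly all actives have a fitted effect of over 55% in size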
[10] = Cell Viability - LYMP2-011 (AID 969);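 further: 0% = DMSO only and full inhibition = 92 µM tetraoctylammonium bromide; nearly all actives have a fitted effect of over 60% in size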
Procedure, shortened: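 Acute toxicity is scored as a concentration-dependent drop in intracellular ATP of a human lymphoblastoid line after 24 hr treatment. Values are AC50s modeled with the Hill equation.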

[11] = Cell Viability - LYMP2-013 (AID 970);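 further: series mostly up to about 92 µM; 0% = DMSO only and full inhibition = tetraoctylammonium bromide control; nearly all actives have a fitted effect of over 55% in size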
Procedure, shortened: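 Acute toxicity was measured in human lymphoblastoid cells (2500/well) exposed to compound titrations for 24 hr, with ATP luminescence (CellTiter-Glo) as read-out and AC50 fitted by Hill equation.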

[12] = Cell Viability - LYMP2-017 (AID 972);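 further: series mostly up to about 92 µM; cells exposed to compound for 24 hours at 37 °C; on the % scale 0 is the no-effect control and ±100 the full control effect; nearly all actives have a fitted effect of over 55% in size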
Procedure, shortened: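 Steps: plate 2500 lymphoblastoid cells per well; incubate 5 hr at 37 C; add compound across a concentration series and incubate 24 hr at 37 C; add CellTiter-Glo and read luminescence after 30 min at room temperature; fit Hill curves for AC50.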

[13] = Cell Viability - LYMP2-023 (AID 975);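 further: cellular ATP measured by luciferase luminescence as viability proxy; series mostly up to about 92 µM; cells exposed to compound for 24 hours at 37 °C; plate controls were DMSO only for no effect and 92 µM tetraoctylammonium bromide control for full effect; nearly all actives have a fitted effect of over 55% in size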
Procedure, shortened: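 Concentration-dependent drop in intracellular ATP measures acute cytotoxicity in a human lymphoblastoid line treated for 24 hours in complete culture medium. AC50 values are taken from Hill-equation fits of qHTS data.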

[14] = Cell Viability - LYMP2-002 (AID 977);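 further: series mostly up to about 92 µM; plate controls were DMSO only for no effect and 92 µM tetraoctylammonium bromide for full effect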
Procedure, shortened: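 Luminescent ATP readout (CellTiter-Glo, 30 min room temperature) after 24 h compound exposure at 37 C of a human lymphoblastoid line, 2500 cells/well. AC50 values derived by standard Hill fitting of qHTS concentration-response data.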

[15] = qHTS assay for small molecule activators of the p53 signaling pathway (AID 651743; active means well fitted activation curve with a large enough effect in the signal ratio, not every such curve was filed as active; the % refers to the signal ratio; further: series mostly up to about 92 µM; % of control where 0% means no effect); conditions: HCT-116 p53RE-bla, beta-lactamase FRET ratio, 16 h; activation: hits give high values
Procedure, shortened: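 p53RE-bla HCT-116 cells with a stably integrated beta-lactamase reporter under p53 response elements were plated, rested 5 hours at 37 C/5% CO2, then exposed to compounds in DMSO for 16 hours at 37 C. LiveBLAzer B/G FRET substrate was read after 2 hours at room temperature.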

[16] = qHTS assay for small molecule agonists of the antioxidant response element (ARE) signaling pathway measured by Nrf2-dependant transcriptional activity - cell viability counter screen (AID 720653; active means well fitted curve in the direction sought with a large enough effect in the repeat runs; an effect the other way counts as inactive or inconclusive; further: on the % scale 0 is the no-effect control and ±100 the full control effect); conditions: ARE-bla HepG2 viability, CellTiter-Glo ATP luminescence, 16 h; hits give low values
Procedure, shortened: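 ARE-bla HepG2 cells (2,000/well) rested 5 hrs at 37C/5% CO2, then exposed to compounds in DMSO for 16 hrs. Viability was read in the same wells as intracellular ATP by luminescence, 30 min at room temperature after reagent addition.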

[17] = MultiTox-Fluor Cytotoxicity Assay - LYMP1-002 - Dead Cells (AID 960);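 further: 0% = DMSO and 100% = tetraoctylammonium bromide; nearly all actives have a fitted effect of over 60% in size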
Procedure, shortened: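 Acute cytotoxicity in a human lymphoblastoid line is scored as rising dead-cell protease signal after 16 hr exposure at 37 C, measured fluorometrically (485/520).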

[18] = Cell Viability - LYMP2-012 (AID 982)
[19] = biological target: Retinoic acid receptor RXR-alpha (Homo sapiens) (UniProt P19793); assay: qHTS assay for small molecule agonists of retinoid X receptor alpha signaling (AID 588544; calls by dose curve;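 further: 0% = DMSO basal wells and 100% = reference agonist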)
[20] = biological target: Retinoic acid receptor RXR-alpha (Homo sapiens) (UniProt P19793); assay: qHTS assay for small molecule antagonists of retinoid X receptor alpha signaling (AID 588546; active means well fitted inhibition curve with a large enough effect in the signal ratio, with a control signal flat, not every such curve was filed as active; the % refers to the signal ratio;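 further: cells stimulated with 9-cis-retinoic acid as agonist; on the % scale 0 is the no-effect control and ±100 the full control effect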); conditions: HEK293T RXRa-UAS-bla, beta-lactamase ratio, antagonist mode
Procedure, shortened: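 Beta-lactamase reporter inhibition, read as CCF4 fluorescence ratio (ex 405, em 460/530 nm) after 2 h at RT. HEK293T UAS-bla cells, 2500/well, were stimulated with 9-cis-RA at 500 or 100 nM final alongside test compound for 18 h at 37 C.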

Sequence of Retinoic acid receptor RXR-alpha (Homo sapiens) (P19793 whole entry, looked up): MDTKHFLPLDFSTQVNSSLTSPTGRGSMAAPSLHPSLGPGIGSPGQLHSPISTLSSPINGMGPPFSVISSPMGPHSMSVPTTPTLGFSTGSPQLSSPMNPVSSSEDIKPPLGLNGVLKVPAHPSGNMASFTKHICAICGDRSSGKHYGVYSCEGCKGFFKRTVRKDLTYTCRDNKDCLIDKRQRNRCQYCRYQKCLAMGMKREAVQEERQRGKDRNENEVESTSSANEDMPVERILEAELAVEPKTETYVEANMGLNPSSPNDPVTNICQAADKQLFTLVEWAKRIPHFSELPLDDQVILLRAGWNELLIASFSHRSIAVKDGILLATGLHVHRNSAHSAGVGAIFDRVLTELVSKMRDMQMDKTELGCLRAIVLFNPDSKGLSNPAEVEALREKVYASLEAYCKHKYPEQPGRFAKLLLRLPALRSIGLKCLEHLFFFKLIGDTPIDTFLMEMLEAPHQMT

Cc1cccc(C)c1N
inactive: outcome [1] | outcome [2] | Potency [3] | Potency [4] | outcome [5] | outcome [6] | Potency [7] | Potency [8] | Potency [9] | Potency [10] | Potency [11] | Potency [12] | Potency [13] | Potency [14] | activation [15] 1.32% | max response [16] 4.9%

CN(C)C(=O)Nc1ccc(Cl)cc1
inactive: outcome [1] | outcome [2] | Potency [3] | Potency [4] | outcome [5] | Potency [17] | outcome [6] | Potency [7] | Potency [8] | Potency [9] | Potency [10] | Potency [11] | Potency [12] | Potency [13] | Potency [14] | Potency [18] | outcome [19] | max response [20] -0.754% and 1.84% | activation [15] -1.85% and -2.71% | max response [16] -16.9% and 1.13%

ClC(Br)Br
inactive: outcome [2] | Potency [17] | outcome [6] | Potency [7] | Potency [9] | Potency [10] | Potency [11] | Potency [12] | Potency [14] | Potency [18] | outcome [19] | max response [20] 0.0478% | activation [15] 6.47% | max response [16] 0.446%

c1ccoc1
inactive: outcome [1] | outcome [2] | Potency [3] | outcome [5] | Potency [17] | outcome [6] | Potency [7] | Potency [8] | Potency [9] | Potency [10] | Potency [13] | outcome [19] | max response [20] -5.23% | activation [15] 1.16%

Cc1coc2c1CCC(C)C2 (stereo unspecified)
inactive: outcome [1] | outcome [2] | Potency [4] | outcome [5] | Potency [17] | outcome [6] | Potency [7] | Potency [8] | Potency [9] | Potency [11] | Potency [12] | Potency [14] | outcome [19] | max response [20] -0.116% | activation [15] -2.44% | max response [16] -1.7%

CCCCOCC1CO1 (stereo unspecified)
inactive: outcome [1] | outcome [2] | Potency [3] | Potency [4] | outcome [5] | Potency [17] | Potency [7] | Potency [8] | Potency [9] | Potency [10] | Potency [12] | Potency [13] | Potency [14] | outcome [19] | max response [20] 20.3% | activation [15] -1.31% | max response [16] -2.9%

C=CC(=O)OCCN(C)C
inactive: outcome [1] | outcome [2] | Potency [3] | Potency [4] | outcome [5] | Potency [17] | outcome [6] | Potency [7] | Potency [8] | Potency [9] | Potency [10] | Potency [11] | Potency [12] | Potency [13] | Potency [14] | Potency [18] | outcome [19] | max response [20] 5.11% | activation [15] 0.0499% | max response [16] 5.35%

O=C(O)C(Cl)(Cl)Br
inactive: outcome [1] | Potency [3] | Potency [17] | outcome [6] | Potency [7] | Potency [8] | Potency [9] | Potency [10] | Potency [11] | Potency [12] | Potency [13] | Potency [14] | outcome [19] | max response [20] 1% | activation [15] -0.303% | max response [16] -4.89%

Clc1cc(Cl)c(Cl)c(Cl)c1
inactive: outcome [1] | outcome [2] | Potency [3] | Potency [7] | Potency [8] | Potency [9] | Potency [10] | Potency [11] | Potency [12] | Potency [13] | Potency [14] | Potency [18] | outcome [19] | max response [20] 14.2% | max response [16] -5.74%

c1ccc(C2CO2)cc1 (stereo unspecified)
inactive: outcome [2] | outcome [5] | Potency [17] | outcome [6] | Potency [8] | Potency [9] | Potency [10] | Potency [11] | Potency [12] | Potency [13] | Potency [18] | outcome [19] | max response [20] 32.3% | activation [15] -1.82% | max response [16] -5.33%

Nc1ccc(-c2ccccc2)cc1
inactive: outcome [1] | Potency [3] | Potency [4] | outcome [5] | Potency [17] | outcome [6] | Potency [7] | Potency [9] | Potency [10] | Potency [11] | Potency [12] | Potency [13] | Potency [14] | outcome [19] | activation [15] -1.6% | max response [16] 5.56%

O=C(O)c1cccc(Cl)c1
inactive: outcome [1] | Potency [3] | Potency [17] | outcome [6] | Potency [7] | Potency [8] | Potency [9] | Potency [10] | Potency [11] | Potency [12] | Potency [13] | outcome [19]

Nc1ccc(Cl)c(Cl)c1
inactive: outcome [1] | outcome [2] | Potency [3] | Potency [4] | Potency [17] | outcome [6] | Potency [7] | Potency [8] | Potency [9] | Potency [10] | Potency [11] | Potency [12] | Potency [13] | Potency [18] | activation [15] 0.678% | max response [16] -17.9%

C=CC(=O)OCC(C)C
inactive: outcome [1] | Potency [3] | outcome [5] | Potency [17] | outcome [6] | Potency [8] | Potency [9] | Potency [10] | Potency [11] | Potency [12] | Potency [14] | Potency [18] | outcome [19] | max response [20] 5.4% | activation [15] -0.853% | max response [16] -10.1%

Oc1c(Cl)cccc1Cl
inactive: outcome [1] | outcome [2] | Potency [3] | Potency [4] | outcome [5] | Potency [17] | outcome [6] | Potency [7] | Potency [9] | Potency [10] | Potency [11] | Potency [12] | Potency [13] | Potency [14] | Potency [18] | outcome [19] | max response [20] 27.8% | max response [16] 9.38%
